PNC inhibitor – inhibitors of perinucleolar compartment assembly; PC3M PTB-GFP, PNC prevalence imaging, 16 h; active compounds read low; activity change (PNC), negative = inhibition, % at 10 µM; 3.1% of 140,000 active;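 active means readout at or below -70, meaning at least 70% loss of cells showing the perinucleolar compartment, a nuclear body marking cancer cells; inconclusive means readout between -30 and a set limit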;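 further: plate controls were DMSO wells for no effect and camptothecin positive control wells for full effect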
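Compounds are pinned in duplicate onto adhered PC3M cells stably expressing GFP-tagged PTB and incubated 16 h at 37 C. Cells are then fixed, nuclei stained with Hoechst, and PNC-positive cells counted.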
HttQ103 aggreg – inhibitors of mutant huntingtin aggregate formation in PC12 cells | PC12 HttQ103-GFP aggregates, Acumen cytometry, 40 h | Potency, µM (titrated, usually from 46.1 µM), for inactives: at the top dose activity change, negative = inhibition, hits mostly inhibitors | 1.1% of 220,000 active; further: potency means the concentration at half of the fitted maximal effect; on the % scale 0 is the no-effect control and ±100 the full control effect; nearly all actives have a fitted effect of over 60% in size
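Inducible Q103 Huntingtin exon 1–GFP PC12 line, 1500 cells/well in phenol red free DMEM with 5% equine and 5% calf serum. Tebufenozide 100 nM induced expression; compounds titrated; aggregates quantified by cytometry.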
HTT ATP protect – protects HTT-Q103 PC12 cells, measured by ATP; PC12 HTT-Q103 induced, cytoprotection, ATP luminescence, 40 h; Potency, µM (titrated, usually from 56.4 µM), for inactives: cytoprotection (ATP increase), usual class: activators; 0.14% of 230,000 active; AID 1471; further: potency means the concentration at half of the fitted maximal effect; % of control where 0% means no effect; nearly all actives have a fitted effect of over 45% in size
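Compounds added alongside 100 nM tebufenozide, which induces toxic Q103 huntingtin exon 1-GFP in stable PC12 cells; surviving cells quantified by luminescent ATP measurement. Medium: phenol red-free DMEM, 5% equine and 5% calf serum.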
* hit, by the source's call; ! = not confirmed by another sample; [ ] = another dose, or the depositor's remark. This excerpt belongs to a sample that is enriched for hits. Unless noted, the call rests on the fitted dose curve; in most records, active means well fitted curve in the direction sought with a large enough effect; inconclusive means small, poorly fitted or top-dose-only effect, or another doubt; inactive means no such curve, though single readings can be large; an effect the other way counts as inactive or inconclusive.

For CC(C)N(CCNC(=O)C1CCN(S(=O)(=O)N2CCOCC2)CC1)Cc1ccccc1 the results were PNC inhibitor -101.7*, HttQ103 aggreg 1.4% and HTT ATP protect inconclusive.
For CCOc1ccc(N(CC(=O)N/N=C/c2cccnc2)S(C)(=O)=O)cc1 the results were HttQ103 aggreg -15.1% and HTT ATP protect -1.4%.
`COc1ccc(-c2coc3cc4oc(=O)c5ccccc5c4cc23)cc1F` gave PNC inhibitor -81.3*, HttQ103 aggreg -15.2% and HTT ATP protect -74.0%[10 µM].
`O=c1[nH]cnc2c1ncn2C1OC(CO)C(O)C1O` (configuration not stated) gave HttQ103 aggreg -5.9% and HTT ATP protect 8.91µM*!.
For O=C(COC(=O)/C=C/c1nc2ccccc2s1)Nc1cccc(Cl)c1Cl the results were PNC inhibitor 18.6 and HttQ103 aggreg -12.2%.
For N#CCC(=O)Nc1ncn(Cc2ccccc2Cl)n1 the results were PNC inhibitor -81.3*, HttQ103 aggreg -12.3% and HTT ATP protect -8.8%[0.074 µM].
COCCN(CC(=O)NCc1ccc2c(c1)OCO2)C(=O)CCC(=O)Nc1nccs1 was read as PNC inhibitor -100.0*, HttQ103 aggreg 2.4% and HTT ATP protect -4.9%[10 µM].
Screening O=C(NCc1ccc2c(c1)OCO2)c1ccc(CS(=O)(=O)c2ccc(Br)cc2)o1 returned PNC inhibitor -87.1*, HttQ103 aggreg inconclusive and HTT ATP protect 10.1%.
Nc1nc2c(ncn2[C@@H]2O[C@H](CO)[C@@H](O)[C@H]2O)c(=O)[nH]1 was read as HTT ATP protect -3.2%[1.9 µM].
Screening CC(NC(=O)CSCc1ccccc1Br)c1ccccc1 (configuration not stated) returned PNC inhibitor 54.2, HttQ103 aggreg 4.3% and HTT ATP protect 5.4%[0.074 µM].
COc1cccc(CNc2nc3ccccc3n2CCN2CCCCC2)c1OC was read as PNC inhibitor 45.6, HttQ103 aggreg 12.6µM* and HTT ATP protect 0.1%[10 µM].
`O=C(CN1CCOCC1)Nc1ncc(Cc2ccccc2Cl)s1` gave PNC inhibitor inconclusive, HttQ103 aggreg -14.2% and HTT ATP protect 10.6%[10 µM].
Screening CN(C)C(=O)N1CCCC(C(=O)NCCc2ccccc2)C1 (configuration not stated) returned PNC inhibitor 9.5, HttQ103 aggreg 6.4% and HTT ATP protect 20.5%.
Screening O=C(NCCc1c[nH]c2ccccc12)C(=O)NCC(c1cccnc1)N1CCN(c2ccccc2)CC1 (configuration not stated) returned PNC inhibitor inconclusive and HttQ103 aggreg 3.55µM*.
Screening O=C(NCCC1=CCCCC1)C(c1ccccc1)c1ccccc1 returned PNC inhibitor -19.4, HttQ103 aggreg -31.7% and HTT ATP protect -29.6%.
`CC1(C)NC(=O)N(CCCCOc2cccc(C(F)(F)F)c2)C1=O` gave PNC inhibitor inconclusive, HttQ103 aggreg inconclusive and HTT ATP protect -23.4%.
`COc1ccc(CCn2c(-c3ccc(Cl)cc3)n[nH]c2=S)cc1OC` gave HttQ103 aggreg -4.1%.
For COc1ccc(NC(=O)c2ccco2)cc1NC(=O)c1cccs1 the results were PNC inhibitor 16.7, HttQ103 aggreg -8.6% and HTT ATP protect 2.2%.
For COc1cccc(CNC(=O)c2cc3c(C)nc4ccccc4c3o2)c1 the results were PNC inhibitor -18.3, HttQ103 aggreg 10µM* and HTT ATP protect -66.5%.
`COC(=O)c1cc(C(=O)c2cc(Br)ccc2O)coc1=N` gave HttQ103 aggreg -10.8% and HTT ATP protect -18.5%.
For COc1ccc(NC(=O)N2CCCC3(CCN(C(=O)c4ccc(OC)cc4)CC3)C2)cc1 the results were HTT ATP protect -15.8%.
`CC(=O)Nc1ccccc1-c1nc2ccccc2nc1OCC(=O)c1ccc(Br)cc1` gave PNC inhibitor inconclusive, HttQ103 aggreg 17.4% and HTT ATP protect -7.5%.
CC(C)C(=O)NC(=S)Nc1ccc(S(=O)(=O)Nc2ccccc2)cc1 was read as PNC inhibitor inconclusive, HttQ103 aggreg 8.2% and HTT ATP protect -6.5%[10 µM].
Screening COc1ccc2nc(Nc3nc(CSc4nc5ccccc5[nH]4)cc(=O)[nH]3)nc(C)c2c1 returned PNC inhibitor 3.5, HttQ103 aggreg -31.5% and HTT ATP protect 19.9%[0.074 µM].
CCOc1cc(/C=N\NC(=O)c2ccc(NC(=O)C(C)(C)C)cc2)ccc1OC(=O)c1cccc(C)c1 was read as PNC inhibitor inconclusive, HttQ103 aggreg -26.4% and HTT ATP protect 9.1%.
CCOc1ccccc1OCC(=O)Nc1ccc(S(=O)(=O)N(C)C)cc1 was read as PNC inhibitor -85.6*, HttQ103 aggreg -11.3% and HTT ATP protect -19.7%.
Screening CCC(C)NC(=O)C1CCCCN1S(=O)(=O)c1ccc(F)cc1 (configuration not stated) returned PNC inhibitor inconclusive, HttQ103 aggreg -13.0% and HTT ATP protect -10.0%.
CO/N=C\[C@@H](OC)[C@H](C)/C=C\CC(=O)OC was read as HTT ATP protect 6.1%[10 µM].
Screening CCOC(=O)N1CCN(S(=O)(=O)c2ccc(OCC(=O)OC)cc2)CC1 returned PNC inhibitor 23.7, HttQ103 aggreg 0.3% and HTT ATP protect -21.0%[0.074 µM].
`COc1ccc(Nc2ncnc3ccc([N+](=O)[O-])cc23)c(OC)c1` gave HttQ103 aggreg inconclusive and HTT ATP protect -23.1%.
`CCS(=O)(=O)N1Cc2ccccc2CC1C(=O)Nc1ncc(C)s1` (configuration not stated) gave HttQ103 aggreg -12.9% and HTT ATP protect -47.8%.
For CCCCSc1nnc(NC(=O)CCc2ccccc2)s1 the results were PNC inhibitor -81.0*, HttQ103 aggreg -2.1% and HTT ATP protect 10.7%.
`O=C(C(Cc1ccccc1)N1C(=O)c2ccccc2C1=O)N1c2ccccc2CCc2ccccc21` (configuration not stated) gave PNC inhibitor 70.2, HttQ103 aggreg -30.5% and HTT ATP protect 14.7%[10 µM].
COCCn1c(SC(C)C(=O)Nc2ncc(Cl)cc2Cl)nc2ccccc21 (configuration not stated) was read as PNC inhibitor -103.2*, HttQ103 aggreg 0.7% and HTT ATP protect 25.1%.
For COc1ccc(NC2c3ncccc3C(=O)N2Cc2ccccc2)c(OC)c1 (configuration not stated) the results were PNC inhibitor -100.0*, HttQ103 aggreg 3.5% and HTT ATP protect -0.4%[10 µM].
Screening CN(C)c1ccc(/C=N\Nc2nc(-c3ccccc3)cc(=O)[nH]2)cc1 returned PNC inhibitor -118.2* and HttQ103 aggreg -24.5%.
COc1ccc(-c2csc(Cc3nnc4n3CCCCC4)n2)cc1 was read as PNC inhibitor inconclusive, HttQ103 aggreg -10.1% and HTT ATP protect -1.8%.
For NNC(=O)CS(=O)(=O)CS(=O)(=O)CC(=O)NN the results were HttQ103 aggreg 3.6%[9.22 µM] and HTT ATP protect 9.2%[10 µM].
Screening O=C(NCCCCNC(=O)C1CCCC1)C1CCCC1 returned PNC inhibitor 45.3, HttQ103 aggreg -10.8% and HTT ATP protect -16.3%.
For S=C(NCc1cccs1)Nc1cc(Cl)cc(Cl)c1 the results were HttQ103 aggreg -9.3%[9.22 µM] and HTT ATP protect -10.3%[10 µM].
`CCc1c(C)c2cc(Cl)c(O)c(CN(C)C)c2oc1=O` gave PNC inhibitor 17.4, HttQ103 aggreg 3.16µM* and HTT ATP protect -7.8%[0.074 µM].

Source: PubChem (National Center for Advancing Translational Sciences (NCATS))
